Here are results for 40 sequences from the supplement of paper PMC6555819.

For the test, the system named is VDR homodimer (NR concentration 270 nM). The experiment in a line: PBM binding z-score (relative to random genomic background probes); higher = stronger binding; sequences stand for … in GC…GCGATTGACAGCGTAGAATGAAGG
The method, boiled down:
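Scanned fluorescence from custom Agilent 4×180K protein-binding microarrays was regression-normalized. Binding z-scores use random background probes as reference. Ligand-free nuclear receptor dimers were incubated on the arrays for 1 h and detected with antibodies against each partner (one per run).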
On to ATCGAAATGTCGAGGTGAGTATAGAGAAAGGGAA, for which the PBM binding z-score is -0.583.
Then ACTAGCAGGCCCAGTTTGGGTCACTCAAACAAAG, with -0.243; and CCTAGTTGGTCGGGAGGTCACACACCGGATATGA, with 3.06.
In turn, ATCTCTAGGTAAAGACAGTTCAGTGAATGCAAAT had a PBM binding z-score of 1.14.
As for CCGATTGGGGCAAGGTTACCATAACGCACAGCCA, the PBM binding z-score is -0.398.
In turn, GCTGTTAGGTCAACTGATGGTCAGCTAAAGCTCG gave a PBM binding z-score of 0.277.
Regarding AGAATGAGGTTATACGTAGTTCAGGGAAGAAAGT, the PBM binding z-score was 1.61.
Sequence CCTTGTTGGTCAAGGTCACACACGCTATAGGTAC registered a PBM binding z-score of 3.13.
As for CGTCCAAGGTCAGAGAGGTCAGTTAATGCCGAGT, the PBM binding z-score came out at 6.29.
With TCGAGTAGGTCAGGGGCATTCAGAATGGCGTCGA, the PBM binding z-score was 0.669.
In the case of GCAGACAGGTGAAACGCAGGAAACTCAGGGTGGC, the PBM binding z-score is -0.569.
For ACTCGGAGAACAAAGGTCAGAGCTACGCCAGTGA, the PBM binding z-score stood at 0.553.
On to ATCTCTAGGTAAAGATAGATCAGTGAATGCAAAT, for which the PBM binding z-score is -0.0693.
In the case of CGTCCAAGGGCAAAGGTCAGTGAAGAGATGACGG, the PBM binding z-score came to 1.34.
The result for TCTCGGAGGACACGAACGGTCAGAGCTCGACATC reads -0.389; that for GCGACTGGGGTATCAGCAGGTTACCATAACTTAA, -0.333; that for ATCTCTAGGTAAAAAGTTCAGTGAAAGAGAGGAC, 1.56.
Turning to CTCGAAAGGTCGGTTAAGGTGAGTATACGGATAA, the PBM binding z-score was found to be 0.781.
For the sequence GCTGCTAGGTCAGGTTGGTCACCTAACGGGTACG, the PBM binding z-score stood at 0.477.
In turn, GGAACGAGGGCAAAGTTGATAGCATCTGTCGACG gave a PBM binding z-score of 1.21.
For the sequence CCTTACGGGTGACTGACAGGTTATAGCATTTGGA, the PBM binding z-score is -0.209.
As for AATCCAGGGTCATCGTAGGCCAGAGTACGCACAG, the PBM binding z-score amounted to 4.06.
As to ACTAGCAGGCCAAGTCTGGGTCACTCAAACAAAG, the PBM binding z-score worked out at 0.0682.
Sequence ATCTCTAGGTAAGACTAAGTTCAGTGAAGAACGC came in with a PBM binding z-score of 2.25.
For CAAACTAGGTCAGCGGAAGGTCAAAGTCCGCATG, the PBM binding z-score stood at 2.6.
Regarding GATACAGGGTCAAGGCCGGAGTACGCGTATTGAT, the PBM binding z-score is 1.78.
Then GCGTACGGGTCAAAGGTTATAGCATGAATAGAAT, with 1.08; and CGATCGAGGGCATGAGTTGATAGCAAATGCCGAT, with 1.5; and GTACCTAGGTGAATAGGTCGTTGATGAGTAGGCG, with 0.0472.
Consider TCTATTAGTTTATTAGGGCAACCGAAACAGCGGA, for which the PBM binding z-score was 1.29.
With GCTCGGCGGACAAGGTCAGAGCTTTGTCCGTAGA, the PBM binding z-score was 0.0541.
Then ACTAGCAGGCCAAGGGTCTCTCAAGATTAGTCCG, with -0.872.
GCTGCTAGGTCAGGTTGGTCAGATAACGGGTACG displayed a PBM binding z-score of 1.02.
Consider GCTAGCAGGCCATTTGAGTCACTCAATGACGGGC, for which the PBM binding z-score is -0.525.
CGAACGAGGGCATGCGTTGATAGCAAATGCCGAT: the PBM binding z-score came to 1.21.
In turn, AATAGCAGGCCAAGTTTGGGTCACTCAAACAAAG displayed a PBM binding z-score of 0.388.
In turn, TCTAGTTCGTCAAAGGTCACACACTCGAAATGCG had a PBM binding z-score of 3.49.
ACTTACGGGTCAACGAGGTTATAGTACGCGTATA: the PBM binding z-score amounted to 4.38.
The sequence AGAATGAGGGCAATGAGTTGATAGCACGGGTGGC registered a PBM binding z-score of 3.47.
Then ACTAGCAGGCCAAGTTTGGGTCACTGAAACAAAG, with 0.416.
